Values joined by “and” are separate entries in the source; they are usually repeats but may differ in a detail not shown here. Equal values may be shown once. The panel holds about 83,000 compounds, 20% with a hit somewhere; the sample as a whole holds those more often.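 How to read the values: 0–100, growth inhibition (40 = 60% inhibited); 0, no net growth; -100 to 0, cell death (-40 = 40% of starting cells died; -100 = all dead).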 A number with no mark means an inactive call. Active and inactive are the calls of the source. Rule for the calls: active = growth percent below 10; inactive = the rest.

The subject of the experiment is HL-60(TB) leukemia. In words: NCI-60 one-dose screen, 48 h (100 = growth as untreated, 0 = no growth, -100 = all killed). To be noted: 10 µM unless noted.
Consider `CCCN1CCN(c2ccc3nc(-c4ccc5nc(-c6ccc(C(F)(F)F)cc6)[nH]c5c4)[nH]c3c2)CC1`, for which the growth is -40.7% (active).
For `c1cncc(CNc2ccccc2-c2nnc(Nc3ccc4c(c3)OCCO4)o2)c1` the value was 8.71% (active); for `COc1ccc(C(O)c2cc3c(N)c(C(=O)Nc4ccccc4)sc3nc2C)cc1` (stereo not given), -68.5% (active); for `Cc1cc(Nc2ccc(Cl)c(Cl)c2)nc(N)n1`, 62.7%.
The figure for `O=S(=O)(Nc1ccccc1)C1CCCCC1` is 97.2% and 106%; for `CCOC(=O)N1C/C(=C/c2ccc(OC)cc2)C(=O)/C(=C/c2ccc(OC)cc2)C1` it is 16.7%; for `CC1OS(=O)OC1C` (stereo not given) it is 96.3% and 89.9%.
On to `CCOC(=O)C1=CN(C)C=C(C(=O)OCC)C1c1cc(Br)c(OCC)c(OC)c1`, for which the growth is 66.7%.
For `c1cc(CNCCNCc2ccncc2)ccn1` the value was 75.8%.
For `OC1CC2c3ccccc3C1c1ccccc12` (stereo not given) the value was 109%; for `Cc1nc2ncccc2nc1Nc1ccc(S(=O)(=O)Nc2cncs2)cc1`, 109%.
The figure for `CC(C)(C)c1ccc(O)c(-c2ccccc2)c1` is 0.4% (active); for `CN1CCc2c(Sc3ccc(C(=O)NO)cc3)c3ccccc3n2C1` it is 60.3%; for `Oc1c(Br)cc(Cl)cc1C(c1cc(Cl)cc(Br)c1O)C(Cl)(Cl)Cl` it is 9.73% (active).
In the case of `O=C(Nc1cccc2[nH]c(C(F)(F)F)nc12)c1cc(Cl)ccc1Cl`, the growth is 36.4%.
The figure for `ClC/C=C/CSc1ncnc2nc[nH]c12` is 97.9% and 95.6%; for `O=C1CCCN1c1cccc2cccnc12` it is 101%.
For `O=[N+]([O-])c1ccc(NS(=O)(=O)c2cc(Cl)ccc2Cl)c2ccccc12` the value was 33.4%.
For `CN(C)CCCN1c2ccccc2Sc2ccc(Cl)cc21` the value was 107% and 92.5%; for `S=C(S)N1CCCC1`, 114% and 110%.
As to `Cc1[nH]c(C(=O)Nc2ccc(C(=O)N3CCN(c4cc5c(cc4F)c(=O)c(C(=O)O)cn5C4CC4)CC3)cc2OC(C)C)c(Cl)c1Cl`, the growth was 92.7%.
The figure for `CC(=O)N1c2ccccc2NC2=C(C(=O)N(C)C2(C)C)C1C` (stereo not given) is 7.5% (active); for `Fc1ccc2c(c1)c(-c1nc(-c3c[nH]c4ncccc34)cs1)cn2CCCN1CCCCC1` it is 24.2%; for `COc1ccc2c(c1)c(-c1noc(C(=O)c3cn(C)c4ccc(Br)cc34)n1)cn2C` it is 84.4%.
The figure for `O=c1oc2ccc([N+](=O)[O-])cc2cc1Br` is 105%.
The figure for `CCN1CCN(CCNc2nccc(-c3c(-c4cccc(O)c4)nc4sccn34)n2)S1(=O)=O` is 64% and 91.9%; for `COc1ccc(-c2nc(SCCC(C)C)nc(Nc3ccc(F)c(Cl)c3)c2C#N)cc1` it is 107%.
With `Nc1nc(=S)c2ncn(C3OC(COC(=O)c4ccc(Cl)cc4)C(OC(=O)c4ccc(Cl)cc4)C3OC(=O)c3ccc(Cl)cc3)c2[nH]1` (stereo not given), the growth is 93.7%.
For `COc1cc(/C=N/NC(=O)Cn2c(-c3ccc(C)o3)nc3ccccc32)ccc1OCc1ccccc1` the value was 87.4%.
For `O=C1C2=C(C(=O)c3ccccc31)C(O)(S(=O)(=O)O)C(O)(S(=O)(=O)O)C1N=CC=CC21` (stereo not given) the value was 28.7% and 31.4%.
On to `CC(C)NCCCCCNc1cc(O)cc2cccnc12`, for which the growth was -43.6% (active).
In the case of `CC(C)(O)C#CC#CC(C)(C)O`, the growth is 104%.
For `COc1ccc(-c2nn(-c3ccc(Cl)cc3)cc2-c2nc3ccccc3[nH]2)cc1` the value was 114%.
For `CSc1ccc(C(=O)C[n+]2cccc(C)c2)cc1` the value was 102%; for `COc1cc(NC(C)CCCNC(C)C)c2ncccc2c1OC` (stereo not given), 10.6%; for `COC(=O)c1cc(=O)nc(N/N=C/c2ccccc2O)s1`, 87.3%.
For `O=C(C=P(c1ccccc1)(c1ccccc1)c1ccccc1)c1ccc(Br)cc1` the value was 8.84% (active); for `CN1CCN(c2nc(NCCCCNc3ccnc4cc(Cl)ccc34)c3ccccc3n2)CC1`, 28.6%; for `N#C/C(=C\c1ccc(Br)cc1)n1nnc2cccc(F)c21`, -9.67% (active).
In the case of `Cc1cc2c(C(C)C)c(O)c(O)c(C=NCCCCCCC(=O)O)c2c(O)c1-c1c(C)cc2c(C(C)C)c(O)c(O)c(C=NCCCCCCC(=O)O)c2c1O`, the growth was 28.9%.

These data come from PubChem BioAssay (NCI).
